Experimental data published in PubChem BioAssay AID1542 (National Center for Advancing Translational Sciences (NCATS), 2009).
Results filed as inconclusive are left out. The source made the active and inactive calls. Calls come from the whole dose curve; as a rule, active = well fitted curve in the direction sought with a large enough effect; inconclusive = small, poorly fitted or top-dose-only effect, or effect the other way, or another doubt; inactive = no such curve, though single readings can be large or run the other way.

target: Pyruvate kinase PKM (Homo sapiens) (UniProt P14618); assay: Secondary assay for Activators of Human Pyruvate Kinase M1 isoform; conditions: purified hPK-M1, LDH-coupled NADH fluorescence kinetic; series mostly up to 57.5 µM; activity change, positive = activation: at the top concentration
Excerpt: Confirmatory assay NIH Chemical Genomics Center [NCGC] Matthew G. Vander Heiden, M.D., Ph.D. [Harvard Medical School, 77 Avenue Louis Pasteur, Boston, MA 02115] NCGC Assay Overview: Human pyruvate kinase […] (hPK-M1)enzyme was supplied as a highly purified (>95% pure) preparation from Harvard Medical School and a secondary assay was used to evaluate compounds. This assay couples the formation of pyruvate from hPK-R using lactate dehydrogenase (LDH) and NADH. The depletion of NADH is followed in a fluorescent-based kinetic assay that follows the formation of pyruvate to lactate, as catalyzed LDH. Pyruvate kinase substrates, PEP and ADP, were present in the assay at 0.1 mM and 4 mM respectively. In this kinetic assay initial rates were determined by following the fluorescence of NADH depletion.
NCGC Assay Protocol Summary: Three uL of substrate mix (final concentration, 50 mM Tris-Cl pH 8.0, 200 mM KCl, 15 mM MgCl2, 0.1 mM PEP, 4.0 mM ADP, and 0.2 mM NADH) was dispensed into black-solid 1536 well plates. 23 nL of compounds were delivered by a pin tool and 1 uL of enzyme mix (final concentrations, 10 nM hPK-M1 and 1 uM of LDH) was added. Plates were immediately placed in ViewLux (Perkin Elmer) and NADH fluorescence was determined at 30 second exposure intervals for between 3 and 6 minutes. Data were normalized to the uninhibited controls.

Pyruvate kinase PKM (Homo sapiens), sequence (P14618 whole entry, looked up, canonical isoform): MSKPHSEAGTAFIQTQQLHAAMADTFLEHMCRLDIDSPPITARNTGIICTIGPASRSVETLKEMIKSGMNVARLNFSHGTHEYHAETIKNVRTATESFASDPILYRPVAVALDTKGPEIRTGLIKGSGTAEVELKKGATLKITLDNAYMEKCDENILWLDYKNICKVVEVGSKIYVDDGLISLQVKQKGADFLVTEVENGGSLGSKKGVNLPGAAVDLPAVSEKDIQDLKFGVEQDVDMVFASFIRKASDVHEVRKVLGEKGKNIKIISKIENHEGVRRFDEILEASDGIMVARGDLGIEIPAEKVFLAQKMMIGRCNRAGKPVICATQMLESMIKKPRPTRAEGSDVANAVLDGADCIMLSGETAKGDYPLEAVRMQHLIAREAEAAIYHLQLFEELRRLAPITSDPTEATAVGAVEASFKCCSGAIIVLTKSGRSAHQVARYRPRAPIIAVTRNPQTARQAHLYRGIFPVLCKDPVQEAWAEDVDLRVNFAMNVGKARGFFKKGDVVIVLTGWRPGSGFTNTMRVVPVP

Activity change, positive = activation, inactive:
O=S(=O)(c1ccc2c(c1)OCCO2)N1CCN(S(=O)(=O)c2ccccn2)CC1 -9.53%
Cn1ccc2cc(S(=O)(=O)N3CCN(S(=O)(=O)c4c(F)cccc4F)CC3)ccc21 14.4%
CCOC(=O)CCc1cc(F)c(S(=O)(=O)N2CCN(S(=O)(=O)c3ccc4c(c3)OCCO4)CC2)cc1F -4.06%
Cc1cc2c(s1)c1cnn(Cc3cccc(Cn4ncc5c6sc(C)cc6n(C)c5c4=O)c3F)c(=O)c1n2C -9.29%
COc1ccc(S(=O)(=O)N2CCN(S(=O)(=O)c3ccc4c(c3)OCCO4)CC2)cc1 -6.87%
CS(=O)(=O)Nc1cccc(-c2cc(F)c(S(=O)(=O)N3CCN(S(=O)(=O)c4ccc5c(c4)OCCO5)CC3)cc2F)c1 -9.36%
C[C@H]1CN(S(=O)(=O)c2ccc3c(c2)OCCO3)CCN1S(=O)(=O)c1c(F)cccc1F 14.6%
Cn1c2cc(C(=O)O)sc2c2cnn(Cc3ccccc3F)c(=O)c21 -11.8%
Cc1cc2c(s1)c1cnn(Cc3ccc(C(F)(F)F)cc3F)c(=O)c1n2C 9.47%
Cc1cc2c(s1)c1cnn(Cc3cccc(F)c3)c(=O)c1n2C 14.8%
Cc1cc2c(s1)c1cnn(Cc3ccccc3F)c(=O)c1n2C 1.47%
O=C(O)c1cc(F)c(S(=O)(=O)N2CCN(S(=O)(=O)c3ccc4c(c3)OCCO4)CC2)cc1F 19.7%
O=C(O)CCc1cc(F)c(S(=O)(=O)N2CCN(S(=O)(=O)c3ccc4c(c3)OCCO4)CC2)cc1F 2.14%
C[C@@H]1CN(S(=O)(=O)c2c(F)cccc2F)CCN1S(=O)(=O)c1ccc2c(c1)OCCO2 12%
O=S(=O)(c1ccc2c(c1)OCCO2)N1CCN(S(=O)(=O)c2c(F)cccc2F)CC1 8.24%
CC(C)c1cc2c(s1)c1cnn(Cc3ccccc3F)c(=O)c1n2C 2.22%
O=S(=O)(c1ccc2c(c1)OCCO2)N1CCN(S(=O)(=O)c2cc(F)c(Br)cc2F)CC1 -15.8%
Cc1cc2c(s1)c1cnn(Cc3c(F)cccc3Cl)c(=O)c1n2C 12.7%
Cc1cc2c(s1)c1cnn(Cc3ccc(Cl)cc3)c(=O)c1n2C -0.421%
O=C(O)/C=C/c1cc(F)c(S(=O)(=O)N2CCN(S(=O)(=O)c3ccc4c(c3)OCCO4)CC2)cc1F -16.2%
Cc1nc2ccc(S(=O)(=O)N3CCN(S(=O)(=O)c4c(F)cccc4F)CC3)cc2s1 11.1%
COC(=O)c1cc(F)c(S(=O)(=O)N2CCN(S(=O)(=O)c3ccc4c(c3)OCCO4)CC2)cc1F -0.231%
O=S(=O)(NC1CCC(NS(=O)(=O)c2c(F)cccc2F)CC1)c1ccc2c(c1)OCCO2 (stereo not given) 3.43%
Cc1cc2c(s1)c1cnn(Cc3c(F)c(F)cc(F)c3F)c(=O)c1n2C 9.56%
O=S(=O)(NCC1CN(S(=O)(=O)c2c(F)cccc2F)C1)c1ccc2c(c1)OCCO2 -5.12%
O=c1[nH]c2ccc(S(=O)(=O)N3CCN(S(=O)(=O)c4c(F)cccc4F)CC3)cc2[nH]c1=O -22%
O=S(=O)(c1ccc2nc(Cl)c(Cl)nc2c1)N1CCN(S(=O)(=O)c2c(F)cccc2F)CC1 17.4%
O=C(O)Cc1cc(F)c(S(=O)(=O)N2CCN(S(=O)(=O)c3ccc4c(c3)OCCO4)CC2)cc1F 19%
CCOC(=O)/C=C/c1cc(F)c(S(=O)(=O)N2CCN(S(=O)(=O)c3ccc4c(c3)OCCO4)CC2)cc1F -2.46%
C=Cc1cc(F)c(S(=O)(=O)N2CCN(S(=O)(=O)c3ccc4c(c3)OCCO4)CC2)cc1F -7.75%
Cc1cc2c(s1)c1cnn(Cc3ccc(F)cc3)c(=O)c1n2C 7.03%
COC/C=C/c1cc(F)c(S(=O)(=O)N2CCN(S(=O)(=O)c3ccc4c(c3)OCCO4)CC2)cc1F -14.8%
O=C(N1CCc2ccc(S(=O)(=O)N3CCN(S(=O)(=O)c4ccc5c(c4)OCCO5)CC3)cc2C1)C(F)(F)F -17.2%
O=S(=O)(NC1CCN(S(=O)(=O)c2ccc3c(c2)OCCO3)CC1)c1c(F)cccc1F -0.701%
C=Cc1cc2c(s1)c1cnn(Cc3ccccc3F)c(=O)c1n2C -6.78%
O=S(=O)(c1ccc2c(c1)OCCO2)N1CCN(S(=O)(=O)c2ccc3c(c2)OCCO3)CC1 4.7%
O=S(=O)(c1ccc2c(c1)OCCO2)N1CCN(S(=O)(=O)c2ccc3nc(Cl)c(Cl)nc3c2)CC1 28.8%
Cn1c2cc(S(C)(=O)=O)sc2c2cnn(Cc3ccccc3F)c(=O)c21 23.4%
O=C(c1c(F)cccc1F)N1CCN(S(=O)(=O)c2ccc3c(c2)OCCO3)CC1 9.03%
O=S(=O)(c1c(F)cccc1F)C1CCN(S(=O)(=O)c2ccc3c(c2)OCCO3)CC1 -23.9%
